Assay outcomes from PubChem.
Compounds with a hit are over-represented: about 6.9% of the library has one in this group of screens.
NS3h inh CB = hepatitis C NS3 helicase inhibition, primary screen; inhibition, % at 100 µM; AID 687043; NS3h Cy5-dT15 DNA binding, fluorescence polarization; 1.6% of 16,000 active;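 active means inhibition above the average over every tested compound plus 3 SD, cut at about 40% in these data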
Cy5 interf NS3h = enhances or quenches Cy5 fluorescence in NS3h assay. fluorescence interference ratio at 100 µM. 6% of 16,000 active. Cy5-dT15 DNA with NS3h, fluorescence interference; actives lie on both sides; signal over control mean, under 1 quenches;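 active means compound fluorescence over control fluorescence at most 0.8, a quencher, or at least a set upper limit, an enhancer; inactive means ratio between 0.8 and the set upper limit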
Hits are given with their value.

Screening Cc1ccc(C(=O)Nc2nc(-c3ccccc3)cs2)cc1[N+](=O)[O-] returned NS3h inh CB inactive and Cy5 interf NS3h inactive.
For COC(=O)C1=C(C)N(c2ccccc2F)C(=O)/C1=C\c1ccccc1F the results were NS3h inh CB inactive and Cy5 interf NS3h inactive.
For O=C(Nc1cccc(Br)c1)c1cc([N+](=O)[O-])ccc1Cl the results were NS3h inh CB inactive and Cy5 interf NS3h inactive.
O=C1NC(c2ccccc2OCc2ccccc2)Nc2ccccc21 (stereo not given) was read as NS3h inh CB inactive and Cy5 interf NS3h inactive.
`CCOC(=O)C(=CNc1ccccc1C(=O)O)C(=O)OCC` gave NS3h inh CB inactive and Cy5 interf NS3h inactive.
For COC(=O)c1cc(NC(=O)c2ccc(OC)c(Br)c2)cc(C(=O)OC)c1 the results were NS3h inh CB inactive and Cy5 interf NS3h inactive.
O=C1/C(=C/c2cccc([N+](=O)[O-])c2)SC(=S)N1C1CCS(=O)(=O)C1 (stereo not given) was read as NS3h inh CB inactive and Cy5 interf NS3h 0.35.
For O=C1/C(=C/C=C/c2ccccc2)SC(=S)N1c1cccc(C(F)(F)F)c1 the results were NS3h inh CB inactive and Cy5 interf NS3h 0.75.
`COc1cc(/C=C2\C(=O)NN(c3ccccc3)C2=O)ccc1OCC(=O)O` gave NS3h inh CB inactive and Cy5 interf NS3h inactive.
For COc1cc(/C=C2\NC(=S)NC2=O)ccc1OC(=O)C12CC3CC(CC(C3)C1)C2 the results were NS3h inh CB inactive and Cy5 interf NS3h 0.68.
O=c1oc2cc(OCc3ccc(F)cc3)ccc2cc1-c1nc2ccccc2s1 was read as NS3h inh CB inactive and Cy5 interf NS3h inactive.
For CCOC(=O)c1ccc(N2NC(=O)/C(=C/c3cc(OC)c(O)c(OC)c3)C2=O)cc1 the results were NS3h inh CB inactive and Cy5 interf NS3h inactive.
For Cc1cc(C)cc(C(=O)Nc2nnc(C)s2)c1 the results were NS3h inh CB inactive and Cy5 interf NS3h inactive.
`O=C(Nc1ccc2oc(-c3ccncc3)nc2c1)c1ccccn1` gave NS3h inh CB inactive and Cy5 interf NS3h 1.2.
For CC(C)CCn1c(Cc2ccccc2)nc2ccccc21 the results were NS3h inh CB inactive and Cy5 interf NS3h inactive.
For O=C1NN(c2ccccc2)C(=O)/C1=C/c1ccccc1OCc1ccc(F)cc1 the results were NS3h inh CB inactive and Cy5 interf NS3h inactive.
COc1ccc(-c2cc(=O)n3[nH]c(-c4ccc(C)cc4)c(C)c3n2)cc1 was read as NS3h inh CB inactive and Cy5 interf NS3h inactive.
O=C(COc1ccccc1[N+](=O)[O-])Nc1ccc2oc(-c3ccccc3Br)nc2c1 was read as NS3h inh CB inactive and Cy5 interf NS3h inactive.
For CCc1ccc(NC(=O)C(=O)NCC2CCCO2)cc1 (stereo not given) the results were NS3h inh CB inactive and Cy5 interf NS3h 0.75.
For COc1ccc(N2C(=O)C3C4c5ccccc5C(C)(c5ccccc54)C3C2=O)cc1 (stereo not given) the results were NS3h inh CB inactive and Cy5 interf NS3h inactive.
`CCN(CC)C(=O)CN(c1ccc(OC)cc1)S(C)(=O)=O` gave NS3h inh CB inactive and Cy5 interf NS3h inactive.
`CCOc1ccc(NC(=O)c2ccc(Cl)c([N+](=O)[O-])c2)cc1` gave NS3h inh CB inactive and Cy5 interf NS3h 0.73.
`CCCCOc1ccc(NC(=O)CSc2nnnn2-c2ccccc2)cc1` gave NS3h inh CB inactive and Cy5 interf NS3h inactive.
Screening Cn1ccnc1SCC(=O)c1ccc(Br)cc1 returned NS3h inh CB inactive and Cy5 interf NS3h 0.773.
`O=C(Cc1cccc2c(S(=O)O)cccc12)NC(c1ccccc1)c1ccccc1` gave NS3h inh CB inactive and Cy5 interf NS3h inactive.
For CCOc1ccc(N2C(=O)/C(=C/c3ccc(OCc4cccc(C(=O)O)c4)cc3)C(=O)NC2=S)cc1 the results were NS3h inh CB inactive and Cy5 interf NS3h inactive.
Screening O=C(O)CCC(C(=O)O)N1C(=O)/C(=C\C(Cl)=C/c2ccc([N+](=O)[O-])cc2)SC1=S (stereo not given) returned NS3h inh CB inactive and Cy5 interf NS3h 0.635.
CC(C)OC(=O)c1cc2nc(-c3cccs3)cc(C(F)(F)F)n2n1 was read as NS3h inh CB inactive and Cy5 interf NS3h 0.66.
COc1ccc(/C(C)=N/N2CCN(Cc3ccc(Cl)cc3)CC2)cc1OC was read as NS3h inh CB inactive and Cy5 interf NS3h 0.68.
For COc1ccc(/C=C2\SC(=S)N(CCC(=O)Nc3ccccc3C)C2=O)cc1OC the results were NS3h inh CB inactive and Cy5 interf NS3h inactive.
O=C(c1cc(N2CCCCC2)c(F)cc1[N+](=O)[O-])N1CCCCC1 was read as NS3h inh CB inactive and Cy5 interf NS3h inactive.
`COc1ccc(S(=O)(=O)N(CCc2ccccc2)CC(=O)Nc2cccc3ccccc23)cc1` gave NS3h inh CB inactive and Cy5 interf NS3h inactive.
CC(=O)N1C(=O)/C(=C/C(=O)c2ccccc2)c2ccccc21 was read as NS3h inh CB inactive and Cy5 interf NS3h 0.79.
CCCC(=O)NS(=O)(=O)c1ccc(NC(=O)c2ccccc2Cl)cc1 was read as NS3h inh CB inactive and Cy5 interf NS3h inactive.
COc1ccc(C(=O)Nc2ccc(C(=O)O)cc2)cc1 was read as NS3h inh CB inactive and Cy5 interf NS3h 1.2.
